Assay outcomes from PubChem.
TbPYK inhibitor: qHTS of Trypanosoma Brucei Inhibitors. pyruvate kinase (Trypanosoma brucei), Q57TT1. TbPYK enzyme, Kinase-Glo Plus ATP luminescence, 45 min. Potency, µM (highest dose often 76.8 µM), most hits filed as inhibitors. hit rate 0.12% among 410,000. AID 624173, 2012; further: nearly all actives have a fitted effect of over 50% in size
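Assay buffer: 50 mM TEA pH 7.2, 100 mM KCl, 10 mM MgCl2, 0.05% BSA, 0.01% Tween-20. Pyruvate kinase from T. brucei plus substrate met compound, then ADP (130 uM final). Luminescence was read post 45 min RT.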
Sm TGR block: qHTS Assay for the Inhibitors of Schistosoma Mansoni Peroxiredoxins. Schistosoma mansoni thioredoxin glutathione reductase (TGR), Q962Y6. purified TGR, DTNB reduction, TNB absorbance 405 nm. Potency, µM (highest dose often 114 µM), actives largely listed as inhibitors. hit rate 3% among 360,000; further: nearly all actives have a fitted effect of over 60% in size
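First, TGR (20 nM dispensed) and NADPH were mixed with compound. Second, a 15 min room-temperature incubation followed. Third, further NADPH and then DTNB were added to start the reaction. Finally, TNB absorbance was monitored kinetically.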
RE007 growth inh: qHTS Assay for Inhibitors of the HIV-1 protein Vpr. S. pombe RE007 Vpr strain, BacTiter-Glo ATP luminescence, 24 h. AID 651644, 2012. Potency, µM (doses to about 92.2 µM), hits mostly inhibitors. hit rate 0.21% among 360,000; active means well fitted falling curve with a large enough effect; inconclusive means small, poorly fitted or top-dose-only effect; inactive means no such curve, though single readings can be large or run the other way; further: nearly all actives have a fitted effect of over 50% in size
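Fission yeast strain RE007, carrying one chromosomally integrated HIV-1 vpr copy, was seeded at OD 0.01 in PMG+AL medium with 23 nL pinned compound. After 24 h at 30 °C and 99% humidity, viability was read by BacTiter-Glo luminescence.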
AmpC no deterg: qHTS Inhibitors of AmpC Beta-Lactamase (assay without detergent). P00811. AmpC nitrocefin hydrolysis, absorbance 480 nm, 0.0001% Triton. Potency, µM (series often up to 57.1 µM), hits mostly inhibitors. hit rate 0.52% among 330,000. AID 485341, 2010; further: nearly all actives have a fitted effect of over 20% in size
Target sequence (P00811 whole entry, looked up): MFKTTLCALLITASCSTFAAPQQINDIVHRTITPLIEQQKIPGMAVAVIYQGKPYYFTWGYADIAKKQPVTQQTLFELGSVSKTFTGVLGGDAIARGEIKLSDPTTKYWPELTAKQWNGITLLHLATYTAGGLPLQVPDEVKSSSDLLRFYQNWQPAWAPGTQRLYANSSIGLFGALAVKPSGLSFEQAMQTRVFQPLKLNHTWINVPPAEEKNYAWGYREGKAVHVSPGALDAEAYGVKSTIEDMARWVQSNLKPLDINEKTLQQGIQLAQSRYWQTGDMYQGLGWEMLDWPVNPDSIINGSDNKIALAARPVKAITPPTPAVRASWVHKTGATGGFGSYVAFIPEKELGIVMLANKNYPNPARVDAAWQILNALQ
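AmpC (5.3 nM in the dispensed reagent) in 20 mM phosphate pH 7.0 with 0.01% (detergent screen) or 0.0001% Triton X-100 was preincubated with compounds for 15 min at room temperature. Nitrocefin was then added from an 800 uM solution, and hydrolysis was followed at 480 nm.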
SARS PLP yeast: qHTS of Yeast-based Assay for SARS-CoV PLP; S. cerevisiae expressing SARS-CoV PLpro, growth rescue; Potency, µM (titrated, usually from 32.9 µM), usual class: activators; hit rate 0.19% among 330,000; calls by dose curve; further: nearly all actives have a fitted effect of over 55% in size
AmpC detergent: qHTS Inhibitors of AmpC Beta-Lactamase (assay with detergent). hit rate 0.041% among 370,000. P00811. Potency, µM (titrated, usually from 114 µM), hits mostly inhibitors. AmpC hydrolysis of nitrocefin, absorbance 480 nm, 0.01% Triton. AID 485294, 2010; further: nearly all actives have a fitted effect of over 25% in size
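AmpC (5.3 nM in the dispensed reagent) in 20 mM phosphate pH 7.0 with 0.01% (detergent screen) or 0.0001% Triton X-100 was preincubated with compounds for 15 min at room temperature. Nitrocefin was then added from an 800 uM solution, and hydrolysis was followed at 480 nm.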
Numbers stand for hits; - = inactive; ? = inconclusive; . = no result given; [ ] = remark or other dose. Rows were chosen to be rich in hits. Some 3.3% of all compounds tested hit in one or more screens of this group. Unless noted, the call rests on the fitted dose curve; in most records, active means well fitted curve in the direction sought with a large enough effect; inconclusive means small, poorly fitted or top-dose-only effect, or another doubt; inactive means no such curve, though single readings can be large; an effect the other way counts as inactive or inconclusive.

SMILES	TbPYK inhibitor	Sm TGR block	RE007 growth inh	AmpC no deterg	SARS PLP yeast	AmpC detergent
N#C/C(=C/c1ccc(Br)o1)C(N)=O	-	-	-	-	-	-
Cc1cc(NS(=O)(=O)c2ccc(NC(=O)/C=C/c3ccc(C)o3)cc2)nc(C)n1	?	3.2µM	-	-	-	-
CSc1cccc(NC(=S)N2CCC(N(C)C3CCCCC3)CC2)c1	-	44.7µM	-	-	-	-
O=C(CN1CCN(c2ccccc2F)CC1)Nc1cccnc1Cl	-	-	-	-	-	?
CC(C)(C)c1cc(NC(=O)CCl)n(-c2ccccc2)n1	-	13µM	-	-	-	-
CCOC(=O)c1ccc(NC(=O)c2ccc3c(c2)CCN3S(=O)(=O)c2ccc(Cl)cc2)cc1	-	-	.	.	.	-
Cc1ccc(C2/C(=C(\O)c3c(C)nc4ccccn34)C(=O)C(=O)N2CCN(C)C)o1 (stereo not drawn)	-	32µM	-	-	-	-
CN1C(=O)C2(C(C#N)=C(N)N(c3cc(Cl)cc(Cl)c3)C3=C2C(=O)CCC3)c2ccccc21 (stereo not drawn)	-	-	-	-	-	-
Cc1ccc(S(=O)(=O)N(C)C[C@H]2Oc3ccc(NC(=O)Nc4c(C)noc4C)cc3CC(=O)N([C@@H](C)CO)C[C@@H]2C)cc1	-	.	-	-	-	.
CCS(=O)(=O)c1ncc(Cl)c(C(=O)NCc2ccc(OC)cc2)n1	-	10µM	.	.	.	-
Cc1cc(C)c(S(=O)(=O)NCc2cccnc2)cc1C	-	-	-	-	-	-
COc1ccc(C(=O)Nc2ccc3ccccc3c2)cc1	-	?	-	-	-	-
CC(C)Nc1nc(Cl)nc(N(C#N)CN2C(=O)c3ccccc3S2(=O)=O)n1	-	20µM	-	-	-	-
CC1=NOC(=O)/C1=C/c1ccc2c(c1)OCO2	?	-	-	-	-	-
CCOC(=O)C1=NN(C(C)=O)C2(CC(=O)N(c3cc(C)cc(C)c3)C2=O)C1 (stereo not drawn)	-	-	-	-	-	?
CC(C)(C)N1C(=O)c2ccc(C(=O)O)cc2C1=O	-	-	-	-	-	-
COc1ccc(C(=S)Nc2ccc(C)cc2)cc1	-	-	-	-	-	-
CCCCCc1cc(O)c2c(c1)OC(C)(C)c1ccc(C)cc1-2	-	.	.	.	.	.
C/C(=N\NC(=O)c1nnn(-c2nonc2N)c1CN(C)c1ccccc1)c1ccc(O)cc1	-	-	-	25µM	-	-
CCOC(=O)Cc1csc(NC(=O)Nc2cccc(Cl)c2)n1	-	-	-	20µM	-	-
COCCn1c(C)cc(O)c(C(c2ccccc2OC)N2CCCCC2)c1=O (stereo not drawn)	-	10µM	.	.	.	-
O=C(CCl)NN=C(c1ccccc1)c1ccccc1	-	11µM	-	-	-	-
O=C1CSC(=Nc2ccc(O)cc2)N1	-	-	-	-	-	-
O=Cc1ccc(C(=O)OCC(=O)NC(=O)Nc2ccccc2F)cc1	-	.	-	28.2µM	-	.
COCCCn1c(CCC(=O)O)ccc1-c1cccs1	-	8.9µM	-	-	-	-
Cc1ccc(S(=O)(=O)N2CCN(C(=O)CN3CCOCC3)C2c2ccccc2)cc1 (stereo not drawn)	-	40µM	-	-	-	-
O=C(CN1CCOC1=O)N1CCCC(N2CCN(c3cccc(C(F)(F)F)c3)CC2)C1 (stereo not drawn)	-	40µM	-	-	-	-
Cc1cc(C)nc(Sc2ncnc(N)c2[N+](=O)[O-])n1	-	4µM	-	-	-	-
Cn1cc(-c2cc3n(n2)CCC(=O)N3CCCC(=O)Nc2ccccc2Cl)c2ccccc21	-	-	.	.	.	-
